# From PubChem BioAssay
# Hits are enriched below; roughly 4.1% of the tested compounds scored in any of these assays.
# AMA1 RON2 block: qHTS for Inhibitors of AMA1-RON; Towards Development of Antimalarial Drug Lead: Primary Screen; Plasmodium falciparum AMA1 (3D7) - RON2 peptide interaction; AlphaScreen AMA1-biotinylated RON2 peptide binding; 0.2% of 360,000 active; Potency, µM (doses to about 58.2 µM), actives largely listed as inhibitors; AID 720542, 2013; also: nearly all actives have a fitted effect of over 45% in size
#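 AMA1 (3D7) with his tag at 25 nM final met compounds first, then biotinylated RON2 peptide at 25 nM; detection used donor plus acceptor beads, 10 µg/mL apiece, read by AlphaScreen after 30 min at room temperature.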
# FMDV antiviral: High Throughput Screening for Foot and Mouth Disease Virus Antivirals | FMDV antiviral cell-based qHTS | Potency, µM (highest dose often 57.9 µM), most hits filed as inhibitors | 1.2% of 410,000 active; calls by dose curve; tested in HEK293T cells; also: read-out not given here; nearly all actives have a fitted effect of over 45% in size
# AmpC no deterg: qHTS Inhibitors of AmpC Beta-Lactamase (assay without detergent) | P00811 | AmpC nitrocefin hydrolysis, absorbance 480 nm, 0.0001% Triton | Potency, µM (top dose mostly 57.1 µM), actives largely listed as inhibitors | 0.52% of 330,000 active | AID 485341, 2010; also: nearly all actives have a fitted effect of over 20% in size
# Target sequence (P00811 whole entry, looked up): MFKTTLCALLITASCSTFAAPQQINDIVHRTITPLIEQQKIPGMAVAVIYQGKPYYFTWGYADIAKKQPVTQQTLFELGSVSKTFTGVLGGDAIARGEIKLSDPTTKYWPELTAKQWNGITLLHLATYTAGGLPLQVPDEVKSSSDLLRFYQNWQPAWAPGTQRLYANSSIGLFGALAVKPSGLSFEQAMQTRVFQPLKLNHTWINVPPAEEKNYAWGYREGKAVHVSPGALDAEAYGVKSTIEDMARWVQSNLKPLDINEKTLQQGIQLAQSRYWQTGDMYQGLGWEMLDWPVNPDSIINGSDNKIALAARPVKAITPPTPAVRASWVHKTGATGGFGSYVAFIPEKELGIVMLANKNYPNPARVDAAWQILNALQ
#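 AmpC (5.3 nM in the dispensed reagent) in 20 mM phosphate pH 7.0 with 0.01% (detergent screen) or 0.0001% Triton X-100 was preincubated with compounds for 15 min at room temperature. Nitrocefin was then added from an 800 uM solution, and hydrolysis was followed at 480 nm.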
# Sm TGR inh: qHTS Assay for the Inhibitors of Schistosoma Mansoni Peroxiredoxins. Potency, µM (series often up to 114 µM), most hits filed as inhibitors. purified TGR, DTNB reduction, TNB absorbance 405 nm. 3% of 360,000 active; also: nearly all actives have a fitted effect of over 60% in size
#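 Kinetic colorimetric format: TGR-catalysed, NADPH-driven DTNB reduction monitored via TNB absorbance. Enzyme dispensed at 20 nM; compound exposure 15 min at room temperature before reaction start.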
# AmpC inh detg: qHTS Inhibitors of AmpC Beta-Lactamase (assay with detergent); P00811; AmpC hydrolysis of nitrocefin, absorbance 480 nm, 0.01% Triton; Potency, µM (titrated, usually from 114 µM), hits mostly inhibitors; 0.041% of 370,000 active; AID 485294, 2010; also: nearly all actives have a fitted effect of over 25% in size
#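 AmpC (5.3 nM in the dispensed reagent) in 20 mM phosphate pH 7.0 with 0.01% (detergent screen) or 0.0001% Triton X-100 was preincubated with compounds for 15 min at room temperature. Nitrocefin was then added from an 800 uM solution, and hydrolysis was followed at 480 nm.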
# A number is an active result; - = inactive; ? = inconclusive; . = no result given; [ ] = another dose, or the depositor's remark. Unless noted, calls follow the shape of the dose curve; as a rule, active = well fitted curve in the direction sought with a large enough effect; inconclusive = small, poorly fitted or top-dose-only effect, or another doubt; inactive = no such curve, though single readings can be large; an effect the other way counts as inactive or inconclusive.
SMILES,AMA1 RON2 block,FMDV antiviral,AmpC no deterg,Sm TGR inh,AmpC inh detg
CCn1c(SCC(=O)c2ccccc2)nc2sc3c(c2c1=O)CCN(C)C3,-,-,-,17.8µM,-
C/C(=N\N1CCN(C2c3ccccc3-c3ccccc32)CC1)c1ccncc1,-,13µM,-,-,?
CCCc1cc(-n2ccnc2C)n2c(nc3ccccc32)c1C#N,-,-,.,.,.
O=C(OC1Cc2c(O)cc(O)cc2OC1c1cc(O)c(=O)c2c(O)c(O)cc(C3Oc4cc(O)cc(O)c4CC3OC(=O)c3cc(O)c(O)c(O)c3)c2c1)c1cc(O)c(O)c(O)c1 (stereo not drawn),.,-,.,.,.
COc1ccc(-c2noc(CN3CCN(c4cccc(Cl)c4)CC3)n2)cc1,.,-,.,-,-
Cc1ccc(-c2csc(NC(=O)c3cccc(S(=O)(=O)N4CCN(C)CC4)c3)n2)cc1,-,13µM,-,-,?
Cc1ccccc1-n1c(=O)cc(N2CCc3ccccc3C2)[nH]c1=O,-,-,-,-,-
O=C(Cn1nc(Cl)nc1Cl)c1ccc2c(c1)OCCO2,-,?,-,20µM,?
COc1ccc(-c2c3c(=O)n(C)c(=O)n(C)c3cn2Cc2ccccn2)cc1,-,-,-,28.2µM,-
O=C(Nc1ccc(Cl)c(S(=O)(=O)N2CCOCC2)c1)c1cn2ccccc2n1,-,20µM,-,-,-
O=C(Nc1ccc(N2CCOCC2)cc1)c1cn2ccccc2n1,-,-,-,-,-
CN(C)CC(=O)c1c(N)n(Cc2ccccc2)c(=O)n(C)c1=O,-,-,-,-,-
Cc1ccc(NC(=O)c2cnc(SCC(=O)N3CCCc4ccccc43)n(C)c2=O)cc1C,.,-,.,-,-
Cc1cc(Br)ccc1NC(=O)C(NS(=O)(=O)c1cccs1)c1ccccc1 (stereo not drawn),.,?,.,-,-
O=C(O)c1cccc(-n2cccc2/C=C\[N+](=O)[O-])c1,-,-,-,?,-
Cn1cc(CN2CCC(C3(c4ccccn4)NC(=O)N(CC4CCCO4)C3=O)CC2)c2ccccc21 (stereo not drawn),.,-,.,.,.
CCOC(=O)C(N)CSC1CC(=O)N(c2ccc(OCC)cc2)C1=O (stereo not drawn),-,-,-,44.7µM,?
COc1ccc(N2CCN(C(=O)c3cnc(N4CCCC4)nc3C)CC2)cc1,.,-,.,-,-
O=C(/C=C\c1ccco1)NC(=S)Nc1ccccc1O,-,-,-,8.9µM,-
CN(C)c1ccc(C=c2c3ccccc3n3c2c2c([n+]3C)CCCC2)cc1,?,6.3µM,.,.,.
Cc1ccccc1CN1CCNC(=O)C1CC(=O)O (stereo not drawn),-,-,-,25µM,-
O=Cc1cccc(OC(=O)/C=C/c2ccco2)c1,-,-,-,28.2µM,?
COc1ccc(-n2nc([N+](=O)[O-])c(=NCCc3ccc(OC)c(OC)c3)n2O)cc1,-,?,-,35µM,-
O=c1cc(N2CCc3ccccc3C2)[nH]c(=O)n1-c1ccccc1Cl,-,-,10µM,-,-
CN(CCOc1ccc(Cl)cc1)C(=O)c1cc(-c2ccco2)nc2ccccc12,-,35.5µM,-,11.2µM,?
SMILES,AMA1 RON2 block,FMDV antiviral,AmpC no deterg,Sm TGR inh,AmpC inh detg
C=C1C(=O)OC2CC3(C)OC3CCC(C)=CC(OC(C)=O)C12 (stereo not drawn),-,35µM,.,.,.
O=C(C1=C(O)C(=O)N(c2ncccn2)C1c1cccc(Cl)c1)c1ccco1 (stereo not drawn),-,-,.,44.7µM,-
COc1ccc(N2CSC3=C(C#N)C(c4cccs4)CC(=O)N3C2)cc1 (stereo not drawn),-,-,-,22.4µM,-
COc1ccc(Cl)cc1NC(=S)NCCCN1CCCC1=O,-,-,-,50µM,?
Cc1cc2nc(C3CCN(Cc4nnnn4Cc4ccccc4)CC3)[nH]c2cc1C,-,.,-,-,-
O=C1CCCC(O)=C1C(C#Cc1ccccc1)C1=C(O)CCCC1=O,-,-,-,3.2µM,?
Cc1ccc(C)c(N2CCN(C(=O)C3CCC(CNS(=O)(=O)c4ccc(Br)s4)CC3)CC2)c1 (stereo not drawn),.,?,.,-,-
O=C(/C=C/c1cn(-c2ccccc2)nc1-c1cccnc1)N1CCCC1,-,-,-[11.4 µM],-,-
CCCCC(=O)N/N=C/c1ccc(-c2ccc([N+](=O)[O-])cc2)o1,-,-,-,-,-
